In PubChem BioAssay AID463173 (ICCB-Longwood Screening Facility, Harvard Medical School, 2010):
Hit rate of the full screen: of about 52,000 compounds, about 4,300 (8.3%) were called active. No stated cut-off is given here; in the data, active means survival mostly below about 52% (no sharp cut-off); inactive means mostly above about 56%. Shown is part of a subset that was picked to be rich in actives.

These molecules were tested on DeltatarO mutant (assay: growth inhibition of S. aureus wild type versus tarO mutant, primary screen, teichoic acid synthesis inhibitors, RN4220, OD600 (AID 463173)). Details: OD600, 18 h, hits give low values, screened at 18.75 µg/mL (by protocol).

Row | SMILES | survival
1 | Cc1ccccc1CNC(=O)Cn1c(=O)c2cccn2c2cccnc21 | 76% (inactive)
2 | COc1ccc(C(=O)Oc2c(Sc3ccc(C)cc3)c(C)nn2C(C)(C)C)c(OC)c1 | 49% (inactive)
3 | FC(F)(F)c1cc(-c2ccccc2)nc2cc(-c3ccccc3)nn12 | 59% (inactive)
4 | COc1cc2c(cc1OC)C(COc1ccc(C(C)C)cc1)N(C(=O)COc1ccccc1)CC2 (stereo not given) | 101% (inactive)
5 | Cc1ccc(Cl)cc1N1CCN(C(=O)CCC(=O)Nc2ccc3nc(N4CCC(C)CC4)cc(C)c3c2)CC1 | 52% (inactive)
6 | O=C(OCc1cc(=O)n2nc(-c3cccs3)sc2n1)c1ccccc1 | 65% (inactive)
7 | CCc1nn(Cc2cc(C)ccc2C)c(=O)c2cc3cc(C)ccc3n12 | 95% (inactive)
8 | O=C1CS/C(=N\N2CCOCC2)N1Cc1ccccc1 | 84% (inactive)
9 | Cc1ccccc1OCC(=O)Nc1sc2c(c1C(=O)OC(C)C)CCCC2 | 77% (inactive)
10 | CC(C)Cn1c(SCC(N)=O)nc2ccccc2c1=O | 97% (inactive)
11 | O=C(CN1C(=O)COc2ccc(S(=O)(=O)N3CCCCC3)cc21)NCCc1ccc(Cl)cc1 | 73% (inactive)
12 | O=C(CSc1nc(-c2ccc(F)cc2)[nH]c1-c1ccc(F)cc1)Nc1ccc2c(c1)OCO2 | 97% (inactive)
13 | CCOc1ccc(CNC(=O)c2ccc3[nH]c(C)c(C)c3c2)cc1OC | 67% (inactive)
14 | NC(=O)CSc1nnnn1C1CCCCC1 | 71% (inactive)
15 | Cc1cc2c(cc3c(SCc4cccc(F)c4)nnc(C)n32)o1 | 68% (inactive)
16 | COc1ccc(C(=O)Nc2nc3c(s2)Cc2cc(OC)ccc2-3)cc1 | 55% (inactive)
17 | Cc1cc(C)cc(Nc2cc(C)nc3nc(-c4ccco4)nn23)c1 | 94% (inactive)
18 | CCCN(CCC)C(=O)Cn1c(=O)n(-c2ccc(CC)cc2)c(=O)c2c3c(sc21)CCC3 | 110% (inactive)
19 | Cn1c(=O)n(CCCc2ccccc2)c(=O)c2c1nc1n2CCN1c1ccccc1 | 75% (inactive)
20 | CC(C)CC(=O)Nc1cccc(-c2nc3ccccc3[nH]2)c1 | 68% (inactive)
21 | CCOCCCNC(=O)C(c1ccc(OC)cc1)N(Cc1ccc2c(c1)OCO2)C(=O)c1ccccc1O (stereo not given) | 62% (inactive)
22 | CCC(C)NC(=O)c1cc2n(n1)CCCN(Cc1ccc(C)cc1)C2=O (stereo not given) | 74% (inactive)
23 | O=C(NC1CCCC1)C(c1ccccc1)N(C(=O)c1ccco1)C1CCCC1 (stereo not given) | 79% (inactive)

Row | SMILES | survival
24 | Cc1cccc(OC(=O)CSc2nnc(-c3ccc4c(c3)OCO4)o2)c1C | 72% (inactive)
25 | O=C1CN(C(=O)COc2ccc(Cl)cc2)C(c2ccc(F)cc2)c2cc(Cl)ccc2N1 (stereo not given) | 45% (inactive)
26 | CCn1ccc2cc(S(=O)(=O)N3CCC(C(=O)NCCc4ccccc4)CC3)ccc21 | 102% (inactive)
27 | Cn1c(=O)c2[nH]c(=S)[nH]c2n(C)c1=O | 103% (inactive)
28 | Cc1cccc(C(=O)Nc2nnc(S(=O)(=O)N3CCCc4ccccc43)s2)c1 | 17% (active)
29 | COc1ccc(-c2onc(C)c2C)cc1S(=O)(=O)N1CCc2ccccc21 | 6% (active)
30 | COc1ccccc1C(=O)N1CCC(c2c[nH]c3ccccc23)(c2c[nH]c3ccccc23)CC1 | 98% (inactive)
31 | CCC(Sc1nc2c(sc3ccccc32)c(=O)n1CCc1ccccc1)C(=O)N(CC)CC (stereo not given) | 54% (inactive)
32 | COc1ccc(NC(=O)Cc2ccc(NC(=O)N3CCCCc4ccccc43)cc2)c(OC)c1 | 47% (active)
33 | CCOc1ccc(C(=O)Nc2cccc(NC(=O)c3ccc(C(C)(C)C)cc3)c2)cc1Br | 81% (inactive)
34 | Cc1ccccc1C(=O)Nc1c(C)nc2ccccn2c1=O | 37% (active)
35 | COc1ccccc1N1CCN(C(=O)c2cc(S(=O)(=O)N3CCC(C)CC3)cn2C)CC1 | 32% (active)
36 | Cc1c(C(=O)Nc2ccc(F)c(C(F)(F)F)c2)sc2nc(-c3ccccc3)cn12 | 105% (inactive)
37 | CCOc1ccc(NC(c2ccc(Cl)cc2)c2nnc(-c3cccc(F)c3)o2)cc1 (stereo not given) | 90% (inactive)
38 | COC(=O)c1ccc(Cl)cc1NC(=O)N1CCCn2nc(C)cc21 | 94% (inactive)
39 | CCc1nnc2c(Nc3ccccc3Br)nc3ccccc3n12 | 93% (inactive)
40 | O=C(Cn1cc(C(=O)c2ccco2)c2ccccc21)Nc1ccc(Br)cc1 | 88% (inactive)
41 | Cc1ccnc(NC(c2ccccc2F)c2ccc3cccnc3c2O)c1 (stereo not given) | -1% (active)
42 | O=[N+]([O-])c1cc(-c2nc(-c3ccccc3)no2)ccc1NCc1ccco1 | 64% (inactive)
43 | Cc1ccc(Cn2c(C(=O)O)c(CNCCc3cccs3)c3ccc(C)cc32)cc1 | 82% (inactive)
44 | O=S(=O)(Nc1ccc(-c2ccc(N3CCCC3)nn2)cc1)c1ccc(Cl)cc1 | 102% (inactive)
45 | O=C(NC1CCCCC1)c1ccc2c(c1)sc1nc(-c3ccccc3)cn12 | 69% (inactive)
46 | CCCSc1nc2sc3c(c2c(=O)n1-c1ccc(C)cc1)CCCC3 | 8% (active)

Row | SMILES | survival
47 | Cc1ccc(NC(=O)CSc2ncnc3c2sc2ccccc23)cc1C | 113% (inactive)
48 | O=C(c1cccn1-c1nnc(N2CCCC2)s1)N1CCN(c2ccccc2)CC1 | 25% (active)
49 | CC(C)CC(C(=O)NCC1CCN(Cc2ccc(F)cc2)CC1)N1Cc2ccccc2C1=O (stereo not given) | 94% (inactive)
50 | Cc1ccc(NC(=O)c2nc(S(C)(=O)=O)ncc2N(Cc2ccc(C(C)(C)C)cc2)Cc2ccco2)cc1C | 52% (inactive)
51 | CC(=O)N1CCc2cc(CNS(=O)(=O)c3ccc(Br)s3)ccc21 | 73% (inactive)
52 | Cc1noc(-c2ccc(-c3noc(-c4ccc(Cl)cc4)n3)cc2)n1 | 66% (inactive)
53 | O=C(Nc1c(C(=O)N2CCN(c3ccccc3F)CC2)oc2ccccc12)c1ccco1 | 69% (inactive)
54 | O=S(=O)(/C=C/c1ccccc1)N1CCOCC1 | 67% (inactive)
55 | Cc1ccc(-n2c3c(cc(C(=O)Nc4ccccc4C(N)=O)c2=O)C(=O)CC(C)(C)C3)cc1 | 49% (inactive)
56 | O=C(Nc1nnc(S(=O)(=O)N2CCN(c3ccc(F)cc3)CC2)s1)c1ccc(Cl)cc1 | 57% (inactive)
57 | CCN(CCCNC(=O)CN1N=C(c2ccc(OC)cc2)CCC1=O)c1cccc(C)c1 | 123% (inactive)
58 | COc1ccccc1-c1noc(-c2ccc(N3CCN(C)CC3)c([N+](=O)[O-])c2)n1 | 113% (inactive)
59 | COc1ccc(Cn2nnc3c(=O)[nH]c(C4CCN(C(=O)c5ccc(C)cc5)CC4)nc32)cc1OC | 24% (active)
60 | CN(C)c1ccc(C(CNS(=O)(=O)c2ccc(Cl)cc2)N2CCOCC2)cc1 (stereo not given) | 37% (active)
61 | Cc1ccc(CCNC(=O)Cn2nc(-c3ccc(C)cc3)ccc2=O)cc1 | 0% (active)
62 | CCc1cccc(OCC(=O)Nc2ccc(S(=O)(=O)Nc3cc(C)nc(C)n3)cc2)c1 | 58% (inactive)
63 | O=C(Nc1nnc(S(=O)(=O)N2CCOCC2)s1)c1ccccc1F | 86% (inactive)
64 | CCOC(=O)c1ccccc1NC(=O)N1CC(C)Oc2ccc(C)cc21 (stereo not given) | 50% (inactive)
65 | CCc1ccc2occ(CC(=O)Nc3sc4c(c3C(=O)NCCOC)CCCC4)c2c1 | 77% (inactive)
66 | COc1ccc(NC(=O)Nc2cn(CC(C)C)c(=O)c3ccccc23)c(OC)c1 | 91% (inactive)
67 | COc1ccc(-c2nc3ccccc3n3c(-c4cccc(C)c4)c4c(=O)n(C)c(=O)n(C)c4c23)cc1 | 71% (inactive)
68 | Cc1ccccc1NC(=O)Cn1c(=O)n(CCCCCC(=O)NCc2ccc3c(c2)OCO3)c(=O)c2sccc21 | 84% (inactive)
69 | CCOc1cccc2sc(NC(=O)c3ccc(S(=O)(=O)N4CCCCC4)cc3)nc12 | 94% (inactive)

Row | SMILES | survival
70 | COc1ccccc1N1CCN(c2nc3ccc(C)cc3n3nnnc23)CC1 | 128% (inactive)
71 | N#C/C(=C/c1ccc(-c2cc(C(=O)O)ccc2Cl)o1)C(=O)NCCc1c[nH]c2ccccc12 | 12% (active)
72 | N#Cc1ccccc1CSc1nc(N)cc(N)n1 | 106% (inactive)
73 | O=S(=O)(c1ccc(Cl)cc1)c1nc(-c2cccs2)oc1SCc1ccc(F)cc1 | 67% (inactive)
74 | CCc1cccc(OCC(=O)Nc2ccc(S(=O)(=O)Nc3ncccn3)cc2)c1 | 43% (active)
75 | Cc1cc(Cl)ccc1NC(=O)CCCn1nc(C)c2c(C)n(-c3ccccc3)nc2c1=O | 112% (inactive)
76 | CCOc1ccc(-n2c(=O)c3c4c(sc3n(CC(=O)NC(C)CC)c2=O)CCC4)cc1 (stereo not given) | 142% (inactive)
77 | O=C(c1cccc(Cl)c1)N(Cc1ccco1)Cc1ccccc1Cl | 32% (active)
78 | COC(=O)c1ccccc1NC(=O)c1cc(CN2CCCC2)on1 | 75% (inactive)
79 | CNC(=O)C1CCC(Cn2c(=O)[nH]c3ccsc3c2=O)CC1 (stereo not given) | 99% (inactive)
80 | CCOc1ccc(-c2ncccc2O)cc1 | 105% (inactive)
81 | Cc1cc(C(=O)Nc2cccc(OC(C)C)c2)c(C)o1 | 105% (inactive)
82 | Cc1cccc(Nc2cc(C)nc3nc(Cc4ccc(Cl)cc4)nn23)c1 | 36% (active)
83 | CCn1c(=O)cc(OCC(=O)NCc2ccc(F)cc2Cl)c2ccccc21 | 105% (inactive)
84 | COc1cccc(OCc2nc3ccccc3n2C)c1 | 57% (inactive)
85 | COc1cc(C(c2nnnn2C2CCCCC2)N2CCc3ccccc3C2)ccc1O (stereo not given) | 62% (inactive)
86 | COc1ccc(Cl)cc1NC(=O)C1CCN(S(=O)(=O)c2ccc(F)cc2)CC1 | 43% (active)
87 | O=C(Nc1ccc(OC(F)(F)F)cc1)C1CCCN(S(=O)(=O)c2cccc3nonc23)C1 (stereo not given) | 96% (inactive)
88 | CCc1nn2c(-c3ccccc3OC)ccnc2c1-c1ccc(F)cc1 | 2% (active)
89 | O=c1ccc(-c2ccccc2)nn1Cc1c(F)cccc1Cl | 55% (inactive)
90 | O=C(COCc1cc(-c2cccs2)on1)Nc1cccc(O)c1 | 0% (active)
